Data from PubChem BioAssay (NCI).
The panel holds about 79,000 compounds, 15% with a hit somewhere; the sample as a whole holds those more often. Activity calls are given as the source filed them. No stated cut-off is given here; in the data, active means growth inhibition above about 70%; inactive means the rest.

Experiments:
[1] = NCI Yeast Anticancer Drug Screen. Data for the rad50 strain (AID 155);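 further: 0% = growth of vehicle-only cultures of the same strain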; conditions: S. cerevisiae rad50 strain growth inhibition; at 50.0 µM; stronger effect = higher value
Procedure, shortened: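 Cells are treated with compound, grown, and their growth is then scored against vehicle-only cultures of the same repair-deficient yeast strain.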

[2] = NCI Yeast Anticancer Drug Screen. Data for the mec2-1 strain (AID 157); conditions: S. cerevisiae mec2-1 strain, at 50.0 µM, stronger effect = higher value
Procedure, shortened: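 Each compound was tested on mec2-1 yeast, a strain altered in DNA damage repair or cell cycle control. Growth inhibition is reported relative to vehicle.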

[3] = NCI Yeast Anticancer Drug Screen. Data for the sgs1 mgt1 strain (AID 161);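 further: 0% = growth of cultures given vehicle only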; conditions: S. cerevisiae sgs1 mgt1 strain, at 50.0 µM, stronger effect = higher value
Procedure, shortened: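 Mutant yeast exposed to compound; growth scored against vehicle-only wells.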

[4] = NCI Yeast Anticancer Drug Screen. Data for the cln2 rad14 strain (AID 165);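 further: 0% = growth equal to vehicle treated cultures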; conditions: S. cerevisiae cln2 rad14 strain, at 50.0 µM, stronger effect = higher value
Procedure, shortened: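 Test compounds were added to cln2 rad14 yeast cultures; inhibition of growth was then determined by comparison with vehicle treatment.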

[5] = NCI Yeast Anticancer Drug Screen. Data for the bub3 strain (AID 167); conditions: S. cerevisiae bub3 mutant strain, at 50.0 µM, stronger effect = higher value
Procedure, shortened: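 Part of a panel of yeast mutants defective in DNA damage repair or cell cycle regulation. Each strain is grown with compound, and inhibition is calculated relative to solvent-treated cultures.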

[6] = NCI Yeast Anticancer Drug Screen. Data for the mlh1 rad18 strain (AID 175); conditions: S. cerevisiae mlh1 rad18 strain growth inhibition; at 50.0 µM; stronger effect = higher value
Procedure, shortened: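 Inhibition values reflect reduced growth of mutant yeast versus vehicle-treated controls following compound exposure; the mutations affect DNA damage repair.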

Measured: growth inhibition

CCCN(CCC)C(=S)S
inactive: [1] 43.1% | [2] 7.95% | [3] 54.1% | [4] 32.7% | [5] 23.2% | [6] 14.4%

CC1CCC(C(C)C)C(OC(=O)N/N=C/N(C)C)C1 (stereo unspecified)
inactive: [1] 1.65% | [2] 17.2% | [3] 4.4% | [4] 20% | [5] -0.95% | [6] 25.1%

NCCCCCCNCc1cccc2ccccc12
inactive: [1] -9.85% | [2] -13.1% | [3] -9.7% | [4] 6.05% | [5] -10.3% | [6] -31.4%

O=C1Nc2n[nH]c(=S)n2NC12c1ccccc1-c1ccccc12
inactive: [1] -45.8% | [2] -14.2% | [3] -28.1% | [4] -19.9% | [5] -21.7% | [6] -63.2%

O=C(OCc1ccccc1CN1CCCC1)c1ccc(Br)cc1
inactive: [1] 11% | [2] -6.05% | [3] -9.9% | [4] -16.9% | [5] 20.1% | [6] -17.9%

C=C1C(=O)O[C@@H]2[C@@H]3[C@@H](C)C(=O)C=C[C@]3(C)CC[C@@H]12
inactive: [1] -15.9% | [2] -49.1% | [3] -11.2% | [4] 7.05% | [5] -35.6% | [6] -14.9%

O=C(N/N=C/c1cccc(C(F)(F)F)c1)c1ccncc1
inactive: [1] 12.8% | [2] 6.7% | [3] 11.1% | [4] -15.7% | [5] 8.05% | [6] 5.85%

CC1=C(CCC(=O)O)c2cc3nc(cc4[nH]c(cc5[nH]c(cc1n2)c(C)c5C(C)O)c(C)c4C(C)O)C(C)=C3CCC(=O)O (stereo unspecified)
inactive: [1] 12.4% | [2] 5.2% | [3] 7.7% | [4] 29.8% | [5] 21.6% | [6] 1.65%

CCC(C)(O)C#CC#CC(C)(O)CC (stereo unspecified)
inactive: [1] 17.2% | [2] -22.2% | [3] 22.1% | [4] 16.6% | [5] -5.35% | [6] 22.1%

COc1ccc(NC(=O)CCCC(=O)CC(=O)c2ccc(Cl)cc2)c(OC)c1
inactive: [1] 32.6% | [2] 13.2% | [3] -0.95% | [4] -20% | [5] -1.95% | [6] 18.1%

C=CCOc1cc2c(cc1C(C)c1ccc(OCC)cc1)OCO2 (stereo unspecified)
inactive: [1] 51.6% | [2] 14.8% | [3] -14.6% | [4] -19.4% | [5] -10.8% | [6] -32.3%

COC(=O)c1nn2c(=O)n(C(C)=O)c3ccccc3c2c1C(=O)OC
inactive: [1] 27.2% | [2] 4.85% | [3] 9.65% | [4] 15.8% | [5] 8.5% | [6] 24.6%

CC(=O)Nc1cccc([N+](=O)[O-])c1
inactive: [1] 8.25% | [2] -10.3% | [3] 8.65% | [4] -7.85% | [5] -2.7% | [6] -19.6%

COC1C(C(=O)O)=CC=CC1OC(C)=O (stereo unspecified)
inactive: [1] 10.6% | [2] -5.45% | [3] -2.55% | [4] -44.1% | [5] 2.8% | [6] 13.6%

COC(=O)c1nnn(-c2cc(Cl)ccc2Cl)c1C(=O)c1ccc(OC)cc1
inactive: [1] -13.1% | [2] 3.8% | [3] -12.7% | [4] 53.7% | [5] 37.4% | [6] -3.25%

COC(=O)C(C(C[N+](=O)[O-])c1ccco1)=P(c1ccccc1)(c1ccccc1)c1ccccc1 (stereo unspecified)
active: [1] 89.5%
inactive: [2] 5.25% | [3] 45.6% | [4] 8.15% | [5] 0.95% | [6] 25.1%

NC(=O)c1csc(C2O[C@@H](COP(=O)(O)OP(=O)(O)OC[C@H]3OC(n4cnc5c(N)ncnc54)[C@H](O)[C@@H]3O)[C@H](O)[C@@H]2O)n1 (stereo partly specified)
inactive: [1] 28.8% | [2] -0.75% | [3] -0.55% | [4] -37.5% | [5] 2.75% | [6] 10.9%

O=S1(=O)C2CCC(C2)C1Cl (stereo unspecified)
inactive: [1] 4.5% | [2] 2.75% | [3] 7.45% | [4] -18.9% | [5] -1.05% | [6] 4.2%

O=C1c2ccccc2S(=O)N1OCc1ccccc1 (stereo unspecified)
inactive: [1] -0.85% | [2] 0.75% | [3] 15.4% | [4] -16.6% | [5] 0.95% | [6] 9.6%

Cc1nn(-c2nc(-c3ccccc3)cs2)c(C)c1C
inactive: [1] -6.05% | [2] -8.6% | [3] -20.6% | [4] 2.9% | [5] -0.5% | [6] -8.2%

CSc1ccc(/C=C/c2ccnc3ccccc23)cc1
inactive: [1] 11.8% | [2] 14.8% | [3] 20.7% | [4] -12.3% | [5] 4.7% | [6] 7.95%

Cc1cc2c(cc1C)[n+](=O)c(C(=O)CC(=O)C(=O)Nc1ccccc1C(C)C)c(C)n2[O-]
inactive: [1] -26.4% | [2] -4.75% | [3] -51.6% | [4] 13.1% | [5] -14.4% | [6] -33.6%

CCOC(=O)C(CCC#N)(NC(C)=O)C(=O)OCC
inactive: [1] 1.4% | [2] -2.35% | [3] 7.4% | [4] -25.3% | [5] 1.7% | [6] -20.9%

CC(=O)NC(CSCN(C)c1nc(N(C)C)nc(N(C)C)n1)C(=O)O (stereo unspecified)
inactive: [1] 7.5% | [2] -3.45% | [3] 2.95% | [4] 5.6% | [5] 8.2% | [6] 13.8%

O=C(NCc1ccc(Cl)c(Cl)c1)Nc1ccccc1Cl
inactive: [1] 10.6% | [2] 24.4% | [3] 23.3% | [4] -2.7% | [5] 24.8% | [6] 17.9%

C=CC(CCCC(C=C)OC(C)=O)OC(C)=O (stereo unspecified)
inactive: [1] 2.2% | [2] -4.95% | [3] -0.65% | [4] -18.1% | [5] 5.6% | [6] 5.5%

Oc1ccc(N=Cc2ccc(C=Nc3ccc(O)cc3)cc2)cc1
inactive: [1] -22.9% | [2] -12.6% | [3] -19% | [4] -7.7% | [5] -13.4% | [6] -16.4%

O=C(Nc1nncs1)c1cccs1
inactive: [1] -13.8% | [2] -6.45% | [3] -5.6% | [4] 3.35% | [5] -11.2% | [6] -27.5%

Cc1ccccc1C1OC2=C(Nc3ccc(Cl)cc3N2)C1=O (stereo unspecified)
inactive: [1] 15.6% | [2] -1.65% | [3] 10.3% | [4] 9.85% | [5] -11.8% | [6] 25.2%

Cc1ccccc1OCC1COCN(C(C)(C)CO)CO1 (stereo unspecified)
inactive: [1] -11.1% | [2] -4.5% | [3] -5.5% | [4] 7.9% | [5] -13.9% | [6] 16.8%

O=c1c2ccccc2n2nnc3ccc(NCCNCCO)c1c32
inactive: [1] -15.1% | [2] 2.8% | [3] -0.7% | [4] 23.3% | [5] -0.45% | [6] -1.3%

COc1ccc(NNc2ccc(OC)cc2)cc1
inactive: [1] 0.95% | [2] 7.65% | [3] -4.7% | [4] 17.9% | [5] -5.1% | [6] -9.5%

CC(=O)NC(CCCNC(=O)N(C)N=O)C(=O)NCc1ccccc1 (stereo unspecified)
inactive: [1] -35% | [2] -26.9% | [3] -15.6% | [4] 6.9% | [5] -21.2% | [6] -13.3%

COc1ccc(/C(Cl)=C(\CNc2ccccn2)c2ccccc2)cc1OC
inactive: [1] -14.4% | [2] -21.9% | [3] -39.9% | [4] -22.7% | [5] 2.3% | [6] -34.1%

Cn1cnc([N+](=O)[O-])c1Cl
inactive: [1] 43.4% | [2] -3.6% | [3] -2.2% | [4] -7.55% | [5] 19.2% | [6] -1.1%

COc1ccc(C)cc1Sc1ccc(C)cc1[N+](=O)[O-]
inactive: [1] -6.2% | [2] -6.7% | [3] -3.2% | [4] -27.5% | [5] 10% | [6] -22.9%

O=C(O)COc1cc2c(cc1Cc1ccc3c(c1)OCO3)OCO2
inactive: [1] 2.5% | [2] 13.1% | [3] 0.25% | [4] 1.15% | [5] 10.3% | [6] 8.35%

Cc1cc(Cl)cc(CN(C)Cc2c(C)[nH]c(=O)[nH]c2=O)c1O
inactive: [1] -31.4% | [2] -17.1% | [3] -17.2% | [4] 2.65% | [5] -0.5% | [6] -8.9%

Cc1cc(OCC(=O)O)c(C)cc1Cl
inactive: [1] -21.6% | [2] -17.1% | [3] -12.5% | [4] -0.25% | [5] -7.5% | [6] -13.6%

CCCN1C(=O)CN(S(=O)(=O)c2ccc(Cl)cc2)C1=O
inactive: [1] -1.1% | [2] 4.05% | [3] 3.6% | [4] -8% | [5] -1.25% | [6] -46.9%

CN(C)c1ccc(C(=O)O)cc1
inactive: [1] -0.75% | [2] 11.3% | [3] -20.4% | [4] -28.8% | [5] -17.6% | [6] -16.3%
